# About 120 (0.17%) of roughly 70,000 compounds were called active. Cut-off read from the data, not from the text of the source: active = inhibition above about 34%; inconclusive = no clear call, values can overlap the other calls; inactive = below about 11%. Shown is part of a subset that was picked to be rich in actives.
# Target: Isocitrate dehydrogenase [NADP] cytoplasmic (Homo sapiens) (UniProt O75874)
# Assay: PubChem AID 624101;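 note: 0% = DMSO and 100% = no enzyme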
# Conditions: IDH1 R132H reductase, diaphorase/resazurin fluorescence, 60 min; at 10 µM; stronger effect = higher value
# Isocitrate dehydrogenase [NADP] cytoplasmic (Homo sapiens), sequence (O75874 whole entry R132H): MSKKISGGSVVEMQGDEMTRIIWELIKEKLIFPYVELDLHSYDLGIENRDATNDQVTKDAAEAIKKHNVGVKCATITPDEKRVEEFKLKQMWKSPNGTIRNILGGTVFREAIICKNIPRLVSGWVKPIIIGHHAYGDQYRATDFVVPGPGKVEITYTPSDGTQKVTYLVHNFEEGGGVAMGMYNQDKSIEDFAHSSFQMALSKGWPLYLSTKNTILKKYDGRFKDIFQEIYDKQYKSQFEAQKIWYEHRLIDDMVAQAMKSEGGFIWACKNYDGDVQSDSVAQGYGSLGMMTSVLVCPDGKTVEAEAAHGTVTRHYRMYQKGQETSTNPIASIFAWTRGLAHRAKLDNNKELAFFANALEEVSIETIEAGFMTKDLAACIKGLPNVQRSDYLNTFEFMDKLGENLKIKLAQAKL
row,Compound,inhibition
1,COc1ccc(-c2cn(CC[C@H]3CC[C@@H](N)[C@H](CO)O3)nn2)cc1,0.0195% (inactive)
2,O=C(NCC[C@H]1CC[C@H](NC(=O)C2CC2)[C@@H](CO)O1)c1cc(Cl)cc(Cl)c1,-0.0835% (inactive)
3,CO[C@@H](CN(C)S(=O)(=O)c1ccccc1)[C@@H](C)CN(Cc1ccccc1Cl)[C@H](C)CO,-0.567% (inactive)
4,COCC(=O)Nc1ccc2c(c1)OC[C@@H](C)N(C(=O)c1cnccn1)C[C@H](C)[C@@H](OC)CN(C)C2=O,0.0305% (inactive)
5,CCCc1cn(CC[C@@H]2CC[C@@H](NS(=O)(=O)c3ccccc3Cl)[C@@H](CO)O2)nn1,-0.18% (inactive)
6,CCC(=O)N(C)C[C@@H]1Oc2ncc(-c3ccccc3OC)cc2C(=O)N([C@@H](C)CO)C[C@@H]1C,-0.321% (inactive)
7,CCCNC(=O)C[C@H]1C[C@@H]2c3cc(NC(=O)C4CCOCC4)ccc3O[C@@H]2[C@H](CO)O1,0.074% (inactive)
8,CO[C@H]1CN(C)C(=O)c2ccc(NC(=O)c3cc(C)on3)cc2OC[C@H](C)N(C)C[C@H]1C,0.444% (inactive)
9,CO[C@H]1CN(C)C(=O)c2ccc(NC(=O)C3CC3)cc2OC[C@@H](C)N(C(=O)c2ccccn2)C[C@@H]1C,0.315% (inactive)
10,COCCNC(=O)C[C@H]1C=C[C@@H](NS(=O)(=O)c2ccc(C)cc2)[C@@H](CO)O1,-0.16% (inactive)
11,CO[C@@H]1CN(C)C(=O)c2ccc(NS(C)(=O)=O)cc2OC[C@H](C)NC[C@H]1C,0.02% (inactive)
12,CO[C@@H](CN(C)C(=O)c1cnccn1)[C@H](C)CN([C@H](C)CO)S(=O)(=O)c1ccc(C)cc1,0.027% (inactive)
13,Cc1ccc(S(=O)(=O)N[C@H]2C=C[C@@H](CC(=O)NCCc3ccncc3)O[C@@H]2CO)cc1,-0.308% (inactive)
14,CO[C@@H]1CN(C)C(=O)c2cc(NC(=O)c3ccccc3F)ccc2OC[C@H](C)NC[C@@H]1C,0.217% (inactive)
15,O=C(C[C@H]1CC[C@@H](NC(=O)Nc2ccc(F)cc2)[C@@H](CO)O1)NCCN1CCCC1,-0.0445% (inactive)
16,C/C=C/c1cnc2c(c1)C(=O)N([C@H](C)CO)C[C@H](C)[C@H](CN(C)C(=O)c1cccc(F)c1)O2,0.473% (inactive)
17,C[C@H]1CN([C@@H](C)CO)C(=O)c2cc(-c3ccccc3F)cnc2O[C@H]1CN(C)C(=O)C1CCOCC1,0.288% (inactive)
18,COc1ccccc1CNC(=O)C[C@H]1C[C@@H]2c3cc(NC(=O)c4ccc5c(c4)OCO5)ccc3O[C@@H]2[C@H](CO)O1,-0.69% (inactive)

row,Compound,inhibition
1,C/C=C/c1ccc2c(c1)O[C@H](CN(C)C(=O)Cc1cccnc1)[C@@H](C)CN([C@H](C)CO)S2(=O)=O,9.7% (inactive)
2,CO[C@@H]1CN(C)C(=O)c2ccc(NS(C)(=O)=O)cc2OC[C@@H](C)N(C(=O)C2CCOCC2)C[C@@H]1C,-0.272% (inactive)
3,O=C(N[C@@H]1CC[C@@H](CCNS(=O)(=O)c2ccccc2Cl)O[C@@H]1CO)c1ccccc1,-0.485% (inactive)
4,O=C(NCC[C@H]1CC[C@H](NC(=O)C2CC2)[C@@H](CO)O1)c1ccc(F)cc1,0.372% (inactive)
5,Cc1noc(C)c1C(=O)N(C)C[C@H]1OCc2ccccc2-c2c(n(C)c3ccccc23)C(=O)N([C@@H](C)CO)C[C@H]1C,-2% (inactive)
6,CCC(=O)Nc1ccc2c(c1)C(=O)N(C)C[C@H](OC)[C@H](C)CN(C(=O)C1CCC1)[C@@H](C)CO2,0.203% (inactive)
7,CO[C@H]1CN(C)C(=O)c2cc(NS(=O)(=O)c3ccc(C)cc3)ccc2OC[C@H](C)NC[C@H]1C,0.218% (inactive)
8,Cc1ccc(S(=O)(=O)N[C@H]2CC[C@H](CC(=O)O)O[C@H]2CO)cc1,-0.244% (inactive)
9,CO[C@@H]1CN(C)C(=O)c2ccc(NC(=O)Nc3ccccc3)cc2OC[C@@H](C)N(C(=O)Nc2c(C)noc2C)C[C@@H]1C,-0.183% (inactive)
10,CO[C@@H]1CN(C)C(=O)c2ccc(NC(=O)C3CCCCC3)cc2OC[C@@H](C)N(Cc2nccs2)C[C@@H]1C,0.03% (inactive)
11,O=C(C[C@@H]1C[C@@H]2c3cc(NC(=O)C4CCOCC4)ccc3O[C@@H]2[C@H](CO)O1)NCc1ccncc1,-0.106% (inactive)
12,CCS(=O)(=O)N[C@@H]1CC[C@@H](CC(=O)NCC2CC2)O[C@H]1CO,-0.0912% (inactive)
13,O=C(Cc1ccncc1)NCC[C@H]1CC[C@H](NC(=O)C2CC2)[C@H](CO)O1,0.014% (inactive)
14,C[C@@H]1CN([C@H](C)CO)C(=O)c2cc(Br)cnc2O[C@@H]1CN(C)C(=O)Nc1ccc(F)cc1,0.064% (inactive)
15,COc1cccc(C(=O)Nc2ccc3c(c2)OC[C@H](C)NC[C@H](C)[C@H](OC)CN(C)C3=O)c1,-0.351% (inactive)
16,CO[C@@H]1CN(C)C(=O)c2cc(NC(C)=O)ccc2OC[C@H](C)N(Cc2ccccn2)C[C@H]1C,0.0735% (inactive)
17,COCCNC(=O)C[C@H]1C[C@H]2c3cc(NS(C)(=O)=O)ccc3O[C@H]2[C@H](CO)O1,-0.133% (inactive)
18,C[C@@H]1CN([C@@H](C)CO)S(=O)(=O)c2ccc(C#Cc3ccccc3)cc2O[C@@H]1CN(C)C(=O)C1CC1,-0.265% (inactive)

# Reference: PubChem BioAssay AID624101 (Broad Institute, 2012)
